D2 ag-1: activates the human D2 dopamine receptor; P14416; AID 485358; 340,000 tested, 0.53% active; HEK293 T-REx D2 cells, calcium flux agonist mode; activation, % at 2 µM;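 active = activation over 3 SD above normal in the single-dose calcium agonist read, cut at about 30% in these data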; note: 0% is about no effect
Target sequence (P14416 whole entry, looked up): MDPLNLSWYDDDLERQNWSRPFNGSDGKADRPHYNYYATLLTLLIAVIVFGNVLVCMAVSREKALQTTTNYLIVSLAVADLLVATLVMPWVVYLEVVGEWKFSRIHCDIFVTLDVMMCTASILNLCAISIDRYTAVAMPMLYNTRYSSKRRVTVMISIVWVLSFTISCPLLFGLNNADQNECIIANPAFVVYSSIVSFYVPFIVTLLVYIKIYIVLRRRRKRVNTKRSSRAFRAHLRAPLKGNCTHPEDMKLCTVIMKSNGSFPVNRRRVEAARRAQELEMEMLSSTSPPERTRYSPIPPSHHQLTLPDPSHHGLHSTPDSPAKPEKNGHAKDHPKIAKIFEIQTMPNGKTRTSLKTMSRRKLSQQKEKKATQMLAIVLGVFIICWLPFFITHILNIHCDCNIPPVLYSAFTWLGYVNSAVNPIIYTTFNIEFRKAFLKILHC
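In this primary screen, compounds producing a positive calcium signal within 180 s of addition to tetracycline-induced, force-coupled HEK293 Trex D2 cells are flagged; cells are dye-loaded with a no-wash calcium kit beforehand.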
D2 PAM-1: human D2 receptor positive allosteric modulation; DiscoveRx D2 beta-arrestin cells, luminescence, 90 min; 100% = 57 uM dopamine signal; potentiation, % (no concentration beside the values); 360,000 tested, 0.23% active; in the data active = potentiation above about 50%; inconclusive = mostly about 30% to 49%
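PathHunter D2 cells, attached overnight at 37 deg C, received compound in DMSO plus dopamine at EC20 (50 nM final) for 90 min at 37 deg C. Beta-arrestin recruitment was read as luminescence after 1 h with detection reagent at ambient temperature.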
D2 ag-2: activates the human D2 dopamine receptor; P14416; DiscoveRx PathHunter D2 beta-arrestin, luminescence, 90 min; 100% = 57 uM dopamine signal; activation, % (no concentration beside the values); 360,000 tested, 0.084% active; AID 624465; in the data active = activation above about 40%; inconclusive = between about 15% and that limit
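DiscoveRx PathHunter D2 beta-arrestin cells (2,100/well) attached overnight, then compound-stimulated 90 min at 37 C in HBSS/10 mM HEPES/0.1% Tween-20 buffer; beta-galactosidase complementation read by luminescence after 1 h at ambient temperature. Dopamine 57 uM final (EC100) as control.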
D2 PAM-2: positively modulates the human D2 dopamine receptor allosterically. P14416. HEK293 T-REx D2, calcium flux, EC20 dopamine potentiation. potentiation, % at 10 µM. 340,000 tested, 0.34% active. AID 485347;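 active = potentiation over 3 SD above the plate norm, cut at about 30% in these data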; note: 0% is about no effect
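Tetracycline-induced Hek293 Trex D2 cells, force-coupled to calcium, loaded with no-wash calcium dye. Compound added with 180 s kinetic read for agonism, then EC20 dopamine and a further 180 s read for potentiation.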
D2 antag: antagonizes the human D2 dopamine receptor; HEK293 TREx D2 cells, calcium flux, dopamine EC80; inhibition, % at 10 µM; 340,000 tested, 2% active; in the data active = inhibition above about 30%; inactive = below that, where a call was filed; note: 0% is about no effect
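Measurement of antagonist activity uses fluorescent calcium dye in inducible HEK293 T-REx D2 cells: 10 s baseline, compound addition with 180 s read, EC80 dopamine addition with a further 180 s read.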
D3 arrestin ag: activates human D3 dopamine receptor beta-arrestin recruitment. DiscoveRx D3 beta-arrestin cells, luminescence, 90 min. Potency, µM (highest dose often 76.9 µM), for the others: top-dose activation, actives largely listed as activators. shares compounds with D2 ag-1. 2,300 tested, 4% active;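 note: potency is the fitted concentration of half-maximal effect; 100% = dopamine control response; nearly all actives have a fitted effect of over 70% in size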
D2 ag-3: D2 receptor agonism, beta-arrestin counterscreen. shares compounds with D2 ag-1. 2,300 tested, 5.9% active. Potency, µM (doses to about 76.9 µM), for inactives: at the top dose activation, most hits filed as activators. DiscoveRx PathHunter D2 beta-arrestin, luminescence, 90 min; response scale: percent relative to full dopamine signal. AID 720507; note: potency is the fitted concentration of half-maximal effect; % of control where 0% means no effect; nearly all actives have a fitted effect of over 70% in size
Active calls of the source: *; ? = inconclusive; · = no result given. A selection: hits, their analogues and other compounds. The true share with any hit is near 2.4%. Unless noted, calls come from the whole dose curve; as a rule, active = well fitted activation curve with a large enough effect; inconclusive = small, poorly fitted or top-dose-only effect; inactive = flat fitted curve, though single readings scatter.

SMILES	D2 ag-1	D2 PAM-1	D2 ag-2	D2 PAM-2	D2 antag	D3 arrestin ag	D2 ag-3
O=C(CCN1C(=O)COc2ccccc21)NCCN1CCN(c2ccccc2F)CC1	36*	-27	2	-24	45*	-5%	1%
COc1cccc(C(=O)NC(=O)Nc2ccc(-n3nc(C(F)(F)F)cc3C(F)(F)F)cc2)c1	-1	·	·	6	·	·	·
O=C(Nc1ccc(Cl)cc1)NC1CCCCC1Cc1ccco1 (stereo not drawn)	3	-5	-5	-8	-13	·	·
CCC(=O)OCC(=O)Nc1ccc(OC)cc1[N+](=O)[O-]	0	-3	-1	12	-15	·	·
O=[N+]([O-])c1cccnc1N1CCN(Cc2ccc3c(c2)OCO3)CC1	89*	10	44*	-25	92*	-5%	?
Cc1ccc(/C=N/NC(=O)c2nnn(-c3nonc3N)c2-c2cccs2)cc1	25	-1	-2	18	32*	4%	29%
C=CCC1Cc2c(cccc2[N+](=O)[O-])C(CC=C)N1 (stereo not drawn)	50*	?	?	-13	36*	?	22µM*
CCOC(=O)c1cccc(OCC(O)CNCCOc2ccccc2F)c1 (stereo not drawn)	81*	4	47*	-31	83*	15%	?
CC1CCC(NC(=O)CCS(=O)(=O)c2ccc3c(c2)NC(=O)CS3)CC1 (stereo not drawn)	1	-4	-2	-1	3	·	·
CCc1cccc(C)c1NC(=O)NC1COc2ccccc2C1 (stereo not drawn)	0	·	·	-6	·	·	·
CCN1C=CC2=C(C#N)C(N)C(C#N)(C#N)C(c3ccccc3C(F)(F)F)C2C1 (stereo not drawn)	3	-13	-8	14	14	-1%	-3%
Cc1cc(=O)oc2c3c(cc(OCC(=O)N[C@@H](Cc4ccccc4)C(=O)O)c12)OC(C)(C)CC3	1	27	6	-3	-3	·	·
CSc1cccc(NC(=O)c2cc3c(COC(C)=O)cnc(C)c3oc2=O)c1	3	·	·	2	·	·	·
Cc1cc(OCC(O)CN2CCc3ccccc3C2)cc(C(C)C)c1 (stereo not drawn)	-1	-38	?	14	-5	·	·
CCN1CCN(Cc2ccc(OC)c(OCc3ccccc3)c2)CC1	0	-15	-2	-19	0	·	·
CC(=O)Nc1ccc(C(=O)OCC(=O)c2cccc([N+](=O)[O-])c2)cc1	0	-7	1	6	17	·	·
CCn1nc(C)c(CCN(C)C(=O)Nc2cc(Cl)c(OC)cc2OC)c1C	2	·	·	2	·	·	·
CC(=O)Nc1ccc(SCCN2CC[C@@H](C)CCC2=O)cc1	0	-4	-4	-5	-2	0%	-4%
Cc1cc(NC(=O)Nc2nnc(N3CCCCC3)s2)ccc1Br	·	·	·	-1	·	·	·
Cc1ccc(-c2csc(N3CCN(c4cc5c(cc4Cl)nc(-c4ccncc4)n5CCN4CCCCC4)CC3)n2)cc1	0	-12	-2	5	4	·	·
COc1ccccc1-c1noc(-c2ccc(NCc3ccco3)c([N+](=O)[O-])c2)n1	0	·	·	-8	·	·	·
CC1=CC(=O)C=CC1=Nc1ccc(N(C)C)cc1	·	-12	10	·	·	·	·
COc1ccc(OC)c(NC(=O)C2CCCN(S(=O)(=O)c3c(C)noc3C)C2)c1 (stereo not drawn)	0	-4	0	-15	44*	14%	6%
Cc1cc(C)c(OCC(O)CN2CCN(c3ccccn3)CC2)c(C)c1 (stereo not drawn)	79*	?	48*	-26	78*	0.079µM*	10µM*
CC(=O)NC1CC2CCCC(C1)N2CC(=O)NCc1ccc(F)cc1 (stereo not drawn)	0	3	-1	-8	22	·	·
SMILES	D2 ag-1	D2 PAM-1	D2 ag-2	D2 PAM-2	D2 antag	D3 arrestin ag	D2 ag-3
CCOc1ccc(CCNC(=O)c2ccc3nc(N4CCOCC4)sc3c2)cc1OCC	0	-4	0	7	8	14%	1%
COC(=O)c1c(-c2ccccc2OC)sc2ccccc12	0	-5	-1	-3	-8	-5%	-2%
O=C(Cn1ncc2c([nH]c3ccccc32)c1=O)NCCCN1CCN(c2ccccc2)CC1	-1	-27	?	-2	103*	13%	?
COc1ccc(C)cc1NC(=O)CCN1CCN(C/C=C/c2ccccc2)CC1	70*	0	4	-25	68*	7%	?
CCc1nnc(NC(=O)CSc2nccn2Cc2ccc(F)cc2)s1	-6	·	·	5	·	·	·
O=C(NCCc1csc(-c2cccc(F)c2)n1)c1ccccc1C(F)(F)F	0	·	·	6	·	·	·
COc1ccc(C(=O)CCN2CCCCCC2)cc1	3	-14	-2	-8	-7	·	·
Cc1ccccc1CNC(=O)c1ccc2[nH]c(C)c(C)c2c1	0	·	·	10	·	·	·
COc1ccc(Cc2noc(CN(C)CCN3CCc4ccccc4C3)n2)cc1OC	2	-22	-2	-23	-32	·	·
O=C(Nc1ccc(-c2nc3ccccc3o2)cc1)c1cc(-n2cnnc2)ccc1Cl	0	19	2	9	7	?	6%
CCc1ccc(NC(=O)CC2C(=O)N(c3ccc(Cl)cc3)C(=O)N2Cc2ccco2)cc1 (stereo not drawn)	1	·	·	·	·	·	·
CCOc1ccc(N=C2NC(=O)S/C2=C\c2ccc(Cl)cc2)cc1	0	-34	-4	-11	-5	·	·
O=C(CCN1C(=O)CSc2ccccc21)Nc1cccc(C(F)(F)F)c1	0	-3	-2	-17	5	·	·
Cn1c(=O)[nH]c(=O)c2c1nc(N1CCN(CCO)CC1)n2Cc1ccccc1Cl	-1	-1	-5	-3	30*	-13%	-7%
COC(=O)c1cc2oc(C)cc2n1CC(=O)Nc1ccc(OC)c(OC)c1	0	·	·	26	·	·	·
CC1CN(C(=O)c2ccc(NS(=O)(=O)c3cccc(Cl)c3)cc2)CC(C)O1 (stereo not drawn)	0	1	0	-4	-1	1%	-3%
COc1ccc(/C=C/c2nnc(NC(=O)CSc3ccc(C)cc3)s2)cc1	·	-2	-3	·	·	·	·
Cc1nc(-c2cccc(F)c2)sc1CCNC(=O)C(=O)Nc1ccc2c(c1)OCO2	0	·	·	15	·	·	·
COCc1cc(=O)n2[nH]c(SCc3ccccc3)nc2n1	-1	-20	-4	2	5	·	·
OC(COc1ccc(Cl)cc1)CN1CCN(c2ccccc2)CC1 (stereo not drawn)	19	-16	2	-25	71*	?	2%

From PubChem BioAssay
